Drawing on ChEMBL document CHEMBL4513216, “Probing the Open Global Health Chemical Diversity Library for Multistage-Active Starting Points for Next-Generation Antimalarials” (ACS Infect Dis, 2020), this text covers INHIBITION for 51 compounds.

The structures appear in SMILES notation. Out of some 69,000 compounds screened, about 8,600 (12%) showed an effect of 50% or more. Only a selection was taken, and strong results are over-represented in it overall.

This experiment has as its system Plasmodium berghei. The experiment in a line: Screen against P. berghei liver stage (PbLuc), transformed with Luciferase, at 10uM. The note with it: tested at 10 uM. Type of experiment: functional, HepG2.
Consider `Cc1nc(C)c(Cc2nc(C3CC3)n[nH]2)c(=O)[nH]1`, for which the INHIBITION is 29%.

For the compound `COc1cccc2c(=O)n(C3CCCNC3)cnc12` (stereo unspecified), the INHIBITION turned out to be 61%.

With `CN(Cc1ccco1)[C@@H]1CN(Cc2cnn(C)c2)[C@@H]2CCCO[C@H]12`, the INHIBITION is on record as 38.1%.

Turning to `COCc1cc(O)nc(C2CCCN(Cc3ccc(F)cc3)C2)n1` (stereo unspecified), the INHIBITION turned out to be 39.7%.

In the case of `O=C(c1cscn1)N1CCC2(CN(Cc3ccncc3)C2)C1`, the INHIBITION stood at 24.9%.

Turning to `N#Cc1ccc(OC[C@]23COC[C@H]2CN(c2ncccn2)C3)nc1`, the INHIBITION stood at -7.29%.

Consider `CCc1nc(C2CCCN(c3ncc(Br)cn3)C2)no1` (stereo unspecified), for which the INHIBITION is listed as 31.7%.

As for `COCCN1CCn2cc(CNC(=O)C3CCC3)nc2C1`, the INHIBITION was -10.3%.

On to `O=C(NC1CCC1)[C@@H]1C[C@@H]2CCN(CCc3ccccc3)C[C@H]2O1`, for which the INHIBITION turned out to be 81.2%.

As to `Cc1noc([C@@H]2C[C@@H]3CCN(CC4CC4)C[C@H]3O2)n1`, the INHIBITION stood at -6.39%.

`O=C(C1=COCCO1)N1CC(Oc2nc3c(Cl)cccc3s2)C1`: the INHIBITION is listed as 74.6%.

On to `CC(C)COCCC(=O)NS(=O)(=O)c1ccc(Cl)s1`, for which the INHIBITION stood at 62.4%.

As to `O=C(c1ccc2c(c1)[nH]c(=O)n2C1CCCC1)N1CCSCC1`, the INHIBITION was determined as -6.72%.

As to `CCNC(=O)[C@@H]1C[C@H](N)CN1C(=O)c1cccc(CCC(C)(C)O)c1`, the INHIBITION stood at 17.5%.

Consider `CN(C)C(=O)CN1CCOCC2(CCN(CC3CCOCC3)CC2)C1`, for which the INHIBITION was 34.9%.

As to `O=C(NCCn1ccnc1-c1cc2n(n1)CCNC2)c1ccc(F)cc1`, the INHIBITION is given as 8.08%.

As to `CN(CC(O)C1CC1)C(=O)Nc1cc(F)cc(Br)c1` (stereo unspecified), the INHIBITION amounted to -54.5%.

In the case of `O=C(N1CCC(Oc2ccncc2)C1)C1(c2ccc(F)cc2)CC1` (stereo unspecified), the INHIBITION is 52%.

`CC(=O)N1CCN(Cc2cccs2)CC2(CC(=O)N(C)C2)C1` (stereo unspecified): the INHIBITION came out at -2.35%.

In the case of `COCC1CN(C(=O)c2ccco2)Cc2cn(C)nc21` (stereo unspecified), the INHIBITION is recorded as -30.6%.

On to `CC(C)N1CCCC(CN(C)c2ccc(Cn3ccnc3)cn2)C1` (stereo unspecified), for which the INHIBITION is given as -23.4%.

With `CSc1cccc(CNC(=O)[C@H]2CNC[C@H](C(=O)N3CCOCC3)C2)c1`, the INHIBITION was 35.8%.

Consider `Cn1cc(-c2cc(C(F)(F)F)n(CCCN)n2)cn1`, for which the INHIBITION is given as 21.9%.

On to `CC(C(=O)N1CCCN(Cc2cnn(C)c2)CC1)n1ccnc1` (stereo unspecified), for which the INHIBITION is 48.1%.

In the case of `CC(NC(=O)Cc1cccs1)(C(N)=O)c1cccc(Cl)c1` (stereo unspecified), the INHIBITION was 60%.

Consider `OC(COc1ccccc1Br)COC1CCOCC1` (stereo unspecified), for which the INHIBITION turned out to be -42.8%.

Take `CCN(C)c1ncnc2c1CCN(C(=O)Cc1ccccn1)CC2`: the INHIBITION turned out to be 34.4%.

Regarding `O=C(CCCOCc1ccccc1)N1CCCC(n2cncn2)C1` (stereo unspecified), the INHIBITION is reported as 21.6%.

In the case of `COc1ccccc1OC1(C(=O)O)CCN(c2ncnc(C)c2C)CC1`, the INHIBITION worked out at 55.4%.

`CC(C)CN1C[C@@H]2CN(C(=O)[C@H]3CCCO3)C[C@@H]2C1=O`: the INHIBITION was 17.4%.

Consider `CNC(=O)[C@@H]1COC[C@H]2CN(C(=O)c3cccc(OC)c3)C[C@H]21`, for which the INHIBITION was determined as 33.4%.

`CN(C)c1ncc(NC(=O)N2CCC(CN3CCCC3)C2)cn1` (stereo unspecified): the INHIBITION is recorded as -45%.

Regarding `O=C(Cn1cc(-c2ccccc2)cn1)NC(C1CC1)C1CC1`, the INHIBITION came out at 34.7%.

As for `Cn1ncc2c(N3CCCC4(CCNC4)C3)nc(C(C)(C)C)nc21` (stereo unspecified), the INHIBITION was 63.8%.

In the case of `Cc1ccsc1C(=O)N1CC2CC1(C(=O)NCC1CC1)C2`, the INHIBITION came to 23.5%.

Regarding `CN(C)S(=O)(=O)N1CC[C@]2(C[C@@H](Oc3ncccc3F)CO2)C1`, the INHIBITION worked out at 10.1%.

Regarding `CC(C)CNC(=O)CN1CCCC(c2ccc(C(=O)O)cc2)C1` (stereo unspecified), the INHIBITION stood at 33%.

On to `Cc1ccc(CC2COCCN(S(C)(=O)=O)C2)nc1` (stereo unspecified), for which the INHIBITION is given as -24.4%.

Regarding `Cc1ccc(C)c(OCC(O)Cn2ncc3cnn(C)c(=O)c32)c1` (stereo unspecified), the INHIBITION is -28.9%.

For the compound `CCn1nc(C)c2nn(CC(=O)NC3CCSCC3)cc21`, the INHIBITION came out at 25.4%.

Consider `Cc1cc(CC(C)NC(=O)COc2ccc(F)cc2F)[nH]n1` (stereo unspecified), for which the INHIBITION is reported as 40.6%.

Turning to `O=C(O)C1CCCN(C(=O)CCn2ccc3c(Cl)cccc32)C1` (stereo unspecified), the INHIBITION amounted to 63.1%.

On to `CNc1ncccc1CN1CCN2CCN(C)CC2C1` (stereo unspecified), for which the INHIBITION was determined as 53.8%.

Turning to `CC(=O)NCC(=O)N1CCc2c(CN(C)C)nn(C(C)C)c2C1`, the INHIBITION was 34.9%.

As to `Cc1ccc(CN2CCn3c(CNC(=O)c4cccn4C)cnc3C2)s1`, the INHIBITION stood at 54.7%.

Take `CC(C)CN1CC(O)CN(S(=O)(=O)c2ccccc2)CC1=O` (stereo unspecified): the INHIBITION is 10.1%.

`COCCN1CCN(c2ccc(CN(C)C)cn2)CC1`: the INHIBITION is recorded as -14.3%.

With `CCN1CC(C(=O)NCc2ccnc(-n3cccn3)c2)CC1=O` (stereo unspecified), the INHIBITION is -12.33%.

With `O=C(CC1=CCCCC1)N1CCC(Cn2cc(CCO)nn2)CC1`, the INHIBITION was determined as 58.5%.

In the case of `CCOC(=O)N1CCC2(CC1)N=C(CCC(C)C)NC2=O`, the INHIBITION is -65%.

With `Cc1noc(-c2ccc(N3CCN(Cc4nccn4C)CC3)nc2)n1`, the INHIBITION came out at 9%.
